The source made the active and inactive calls. Rule for the calls: active = hit-call score of the fitted dose curve at least 0.9, where 1 is the maximum; inactive = score below 0.9.
Read-out: Interleukin-8 (IL8), CXCL8 (gene 3576)
Assay: BSK_hDFCGF_IL8: BioMAP Diversity Plus: hDFCGF Assay for Interleukin-8 (IL8) Biomarker Activity (AID 2283058)
Conditions: primary human foreskin fibroblasts; actives raise or lower the signal
Protocol: BSK_hDFCGF is a cell-based, multiplexed-readout assay that uses foreskin fibroblast, a human skin primary cell, with measurements taken at 24 hours after chemical dosing in a 96-well plate.BSK_hDFCGF_IL8 is an assay component measured in the BSK_hDFCGF assay. It measures IL-8 antibody related to regulation of gene expression using ELISA technology.Data from the assay component BSK_hDFCGF_IL8 was analyzed into 1 assay endpoint. This assay endpoint, BSK_hDFCGF_IL8, was analyzed with bidirectional fitting relative to DMSO as the negative control and baseline of activity. Using a type of binding reporter, gain or loss-of-signal activity can be used to understand changes in the signaling as they relate to the gene CXCL8. Furthermore, this assay endpoint can be referred to as a primary readout, because this assay has produced multiple assay endpoints where this one serves a signaling function. To generalize the intended target to other relatable targets, this assay endpoint is annotated to the cytokine intended target family, where the subfamily is interleukins.
The levels of cell surface (or secreted, indicated by the prefix "s") biomarker endpoints were measured by ELISA. Overt cytotoxicity to cells in confluent adherent cultures (all systems other than the BT system) was assessed by measuring total protein levels using sulforhodamine B (SRB) staining in parallel cultures at the time of biomarker measurements, indicated as SRB endpoints. For proliferation assays for adherent cell types, individual cell types are cultured at sub-confluence and relative cell numbers quantified by SRB staining at time points optimized for each system (48 h: 3C and CASM3C systems; 72 h: BT and HDF3CGF systems; 96 h: SAg system). SRB was performed by staining cells with 0.1% SRB after fixation with 10% TCA and reading wells at 560 nm.Viability and proliferation of PBMC (T cells) was quantified by Alamar Blue reduction for the SAg and BT systems. For PBMC viability (referred to as PBMC Cytotoxicity within the assay endpoint names), cells were plated (75,000/well in a 96-well plate) and then chemical samples added for 1 h before addition of activators, SEB and TSST-1 (20 ng/mL final concentration each). Cells were incubated for 90 h. Then, Alamar Blue (20 uL/well) (Invitrogen, Cat DAL1100) was added for 6 h, and the plates were read with a fluorescence microplate reader at 546/580 nm (excitation/emission). For PBMC proliferation, cells were plated and activated as above but incubated for only 16 h prior to addition of Alamar Blue. Plates were read after 6 h.

Row | Compound | AC50 | outcome
1 | CCc1c(C(=O)NN2CCCCC2)nn(-c2ccc(Cl)cc2Cl)c1-c1ccc(Br)cc1 | 3.39 µM (active) | –
2 | CC(=O)C(C)=CC1C(C)=CCCC1(C)C (stereo not given) | – | inactive
3 | CCNc1cccc(C)c1 | – | inactive
4 | CN1CCN(Cc2cc(-c3ccc4[nH]c(=O)oc4c3)co2)[C@@H](c2ccc(F)cc2)C1 | – | inactive
5 | c1cc(-c2ccncc2)ccn1 | – | inactive
6 | Cc1ccc(C)c(C)c1 | – | inactive
7 | Oc1ccc2ccccc2c1N=Nc1ccccc1 | – | inactive
8 | Clc1cc(Cl)c(Cl)cc1Cl | – | inactive
9 | CCCCN(CCCC)CCCC | – | inactive
10 | CC=Cc1ccc(O)c(OC)c1 | – | inactive
11 | Cc1cccc(C)c1O | – | inactive
12 | Nc1ccc2c(c1)C(=O)c1ccccc1C2=O | – | inactive
13 | CC1(C)CC(N=C=O)CC(C)(CN=C=O)C1 (stereo not given) | – | inactive
14 | Cc1ccccc1Cl | – | inactive
15 | Nc1ccccc1N | – | inactive
16 | COCCOC[C@H](CC1(C(=O)NC2CCC(C(=O)O)CC2)CCCC1)C(=O)Oc1ccc2c(c1)CCC2 (stereo not given in full) | – | inactive
17 | CCCc1cc(=O)[nH]c(=S)[nH]1 | – | inactive
18 | COCCOCCOC | – | inactive
19 | CN[C@H]1CC[C@@H](c2ccc(Cl)c(Cl)c2)c2ccc(S(N)(=O)=O)cc21 | 34.1 µM (active) | –
20 | CC1(C)NC(=O)NC1=O | – | inactive

Row | Compound | AC50 | outcome
21 | Cc1ccc(Cl)cc1 | – | inactive
22 | C=CCOC(=O)c1ccccc1C(=O)OCC=C | – | inactive
23 | CCCCCCCCCCCCCCCCCC(=O)O | – | inactive
24 | CC(C)(C)c1cc(O)c(C(C)(C)C)cc1O | – | inactive
25 | CN1CCCC1=O | – | inactive
26 | Nc1nc(N)c2nc(CNc3ccc(C(=O)N[C@@H](CCC(=O)O)C(=O)O)cc3)cnc2n1 | – | inactive
27 | CCCCCCCCCCCCCO | 29.9 µM (active) | –
28 | CCOc1ccc2c(c1)C(C)=CC(C)(C)N2 | – | inactive
29 | COc1cc(-c2nc(NC(=O)c3cc4cc(C)cc(C)c4n3CC(=O)O)sc2CCC2CCCCC2)c(OC)cc1Cl | 2.36 µM (active) | –
30 | Cc1oc(-c2ccccc2)nc1CCOc1cccc2c1ccn2CCC(=O)O | – | inactive
31 | CNC(=O)[C@H]1O[C@@H](n2cnc3c(NCc4cc(Cl)ccc4OCc4cc(C)no4)ncnc32)[C@H](O)[C@@H]1N | – | inactive
32 | Oc1ccc2c(c1)OC[C@@H](N1CCC(O)(c3ccc(F)cc3)CC1)[C@H]2O | – | inactive
33 | Cc1cccc(Nc2cc(Cl)nc(SCC(=O)O)n2)c1C | – | inactive
34 | COc1ccc(S(=O)(=O)N2C(=O)[C@@](c3ccccc3OC)(N3C[C@H](O)C[C@H]3C(=O)N(C)C)c3cc(Cl)ccc32)c(OC)c1 | – | inactive
35 | CCCCCCOCCO | – | inactive
36 | Cc1nc(C)nc(N2C[C@@H](C)N(c3ccnc([C@@H](C)O)n3)[C@@H](C)C2)n1 | – | inactive
37 | Cc1ccc(N(C)C)cc1 | – | inactive
38 | CC1=C(/C=C/C(C)=C/C=C/C(C)=C/CO)C(C)(C)CCC1 | – | inactive
39 | CCCCc1ccc2c(n1)[C@@H](c1ccc(OC)cc1C[C@H](C)C(=O)O)[C@H](C(=O)O)[C@H]2c1ccc2c(c1)OCO2 | – | inactive
40 | Cc1cc(=O)[nH]c(=S)[nH]1 | – | inactive

Source: PubChem BioAssay (EPA / NIEHS)
